Laboratory results: PubChem BioAssay (NCATS)
Several values for one entry are separate records, joined by “and”; a condition that tells them apart may be missing. Equal entries are not always repeated. Records with an inconclusive call do not appear. Activity calls are given as the source filed them. Unless noted, calls follow the shape of the dose curve; as a rule, active = well fitted curve in the direction sought with a large enough effect; inconclusive = small, poorly fitted or top-dose-only effect, or another doubt; inactive = no such curve, though single readings can be large; an effect the other way counts as inactive or inconclusive.

Experiments:
[1] = tested on: Zika virus NS2B-NS3 protease; experiment: Primary screen GU AMC qHTS for Zika virus inhibitors (AID 1347154);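 also: 0% = no-inhibitor control and -100% = no-enzyme control; nearly all actives have a fitted effect of over 70% in size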
How it was run: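 Unlinked Zika NS2B hydrophilic domain/NS3 protease domain noncovalent complex (25 nM final) in 10 mM Tris-HCl pH 8.0, 0.01% Tween 20, with AMC peptide substrate. Fluorescence (ex 340, em 450 nm) change over 15 min, room temperature; percent inhibition fitted to 4-parameter Hill equation.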

[2] = Counterscreen qHTS for small molecule stabilizers of the endoplasmic reticulum resident proteome: GLuc-NoTag assay (AID 1508627); also: potency is read from the fitted curve at half-maximal effect;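 as to activity change, negative = inhibition: 0% = thapsigargin alone and -100% = DMSO vehicle control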
How it was run: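 Secreted GLuc lacking the SERCaMP modification is measured in SH-SY5Y cells exposed to compound for 19 h and then to thapsigargin (100 nM, 4 h) to deplete ER calcium; hits retested at 11 concentrations, up to 76.6 uM.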

[3] = Confirmatory qHTS for small molecule stabilizers of the endoplasmic reticulum resident proteome: Secreted ER Calcium Modulated Protein (SERCaMP) assay (AID 1508628); also: potency is read from the fitted curve at half-maximal effect; nearly all actives have a fitted effect of over 40% in size
How it was run: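 GLuc-SERCaMP-expressing SH-SY5Y cells, pretreated 16 h with compound, are challenged with thapsigargin to empty ER calcium stores; after 4 h, coelenterazine is added directly to the medium and luminescence is imaged.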

[4] = Primary qHTS for inhibitors of nuclear receptor binding SET domain protein 2 (NSD2) in an isogenic RCH-ACV NSD2 p.E1099K mutant (9B) (AID 1645876); also: potency is read from the fitted curve at half-maximal effect; nearly all actives have a fitted effect of over 70% in size
[5] = Primary qHTS for inhibitors of nuclear receptor binding SET domain protein 2 (NSD2) in an RCH-ACV wild type WT cells (2C) (AID 1645877); also: potency is read from the fitted curve at half-maximal effect; nearly all actives have a fitted effect of over 70% in size
[6] = biological target: Catechol O-methyltransferase (Homo sapiens) (UniProt P21964); experiment: Confirmatory Screen for Target Class Profiling of Small Molecule Inhibitors of Methyltransferases (AID 1745852; calls by dose curve; also: potency is read from the fitted curve at half-maximal effect); conditions: MTase-Glo luminescence, SAH detection, recombinant enzyme; measured here: COMT max response; stronger effect = lower value
Sequence of Catechol O-methyltransferase (Homo sapiens) (P21964 whole entry, looked up): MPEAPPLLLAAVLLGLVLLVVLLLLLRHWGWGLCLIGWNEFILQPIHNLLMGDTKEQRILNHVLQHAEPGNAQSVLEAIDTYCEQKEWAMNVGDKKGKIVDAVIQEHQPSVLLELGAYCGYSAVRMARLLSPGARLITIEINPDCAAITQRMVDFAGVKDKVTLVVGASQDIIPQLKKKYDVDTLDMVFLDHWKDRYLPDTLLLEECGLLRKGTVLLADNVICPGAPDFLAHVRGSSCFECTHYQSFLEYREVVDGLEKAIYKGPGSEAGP

[7] = biological target: Guanidinoacetate N-methyltransferase (Homo sapiens) (UniProt Q14353); experiment: as above; conditions: activity change, negative = inhibition: at 57.3 µM (top of the series) unless noted
[8] = biological target: Nicotinamide N-methyltransferase (Homo sapiens) (UniProt P40261); experiment: as above; conditions: MTase-Glo luminescence, SAH detection, recombinant enzyme; measured here: NNMT max response; stronger effect = lower value
[9] = biological target: Phenylethanolamine N-methyltransferase (Homo sapiens) (UniProt P11086); experiment: as above; conditions: MTase-Glo luminescence, SAH detection, recombinant enzyme; measured here: PNMT max response; stronger effect = lower value
Sequence of Phenylethanolamine N-methyltransferase (Homo sapiens) (P11086 whole entry, looked up): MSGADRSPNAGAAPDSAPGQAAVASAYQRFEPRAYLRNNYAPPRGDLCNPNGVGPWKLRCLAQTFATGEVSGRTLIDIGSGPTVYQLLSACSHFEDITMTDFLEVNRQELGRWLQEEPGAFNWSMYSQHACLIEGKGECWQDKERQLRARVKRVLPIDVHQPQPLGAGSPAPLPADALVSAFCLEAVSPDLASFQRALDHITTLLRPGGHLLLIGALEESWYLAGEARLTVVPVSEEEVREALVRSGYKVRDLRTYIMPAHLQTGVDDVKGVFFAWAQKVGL

[10] = biological target: Glutathione peroxidase 1 (Homo sapiens) (UniProt P07203); experiment: Primary qHTS Assay for Inhibitors of Recombinant Selenoprotein Glutathione Peroxidase 1 (GPX1) (AID 1845191); also: % is scaled to controls: 0 for no effect and ±100 for the full control effect; nearly all actives have a fitted effect of over 65% in size
How it was run: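 GPX1 10 nM, GR 100 nM, GSH 1 mM, NADPH 0.5 mM, CHP 0.5 mM (final). 30-min cpd preincubation, RT. Ex340/Em450 read t=0, t=15 min.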

[11] = AP1 Signaling Pathway (AID 357; active = well fitted curve in either direction with a large enough effect, not every such curve was filed as active;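 also: ME-180 reporter cells stimulated with EGF at its EC50 level; % is scaled to controls: 0 for no effect and ±100 for the full control effect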); conditions: ME-180 AP-1-bla reporter, EGF-induced, beta-lactamase ratio, 5 h
How it was run: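 First, ME-180 AP-1-bla cells were cultured overnight at 37 °C in low-serum Opti-MEM. Next, titrated compounds with EC50 EGF were incubated 5 hours. Finally, CCF4 was added for 2.5 hours and the 460/530 nm ratio recorded.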

[12] = Stat Signaling Pathway (AID 446; active = well fitted curve in either direction with a large enough effect, not every such curve was filed as active;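 also: ME-180 cervical cancer cells given 40 pM IL-6 alongside compound; SIE-controlled beta-lactamase reporter measured as 460/530 nm FRET emission ratio; % is scaled to controls: 0 for no effect and ±100 for the full control effect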); conditions: ME-180 (cervical carcinoma) SIE beta-lactamase reporter, IL-6 stimulated, 5 h
How it was run: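 Compound effects on IL-6-induced STAT reporter activity were measured in ME-180 cells. After overnight culture, cells were co-treated with 40 pM IL-6 for 5 hrs before beta-lactamase substrate loading at room temperature.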

[13] = biological target: Glucocorticoid receptor (Homo sapiens) (UniProt P04150); experiment: GR-GFP Redistribution (AID 450;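 active = compounds whose dose series gives a full or clear partial fitted curve of increased nuclear translocation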; also: potency is read from the fitted curve at half-maximal effect); conditions: U2OS GR-GFP nuclear translocation, laser cytometry, 2 h
Sequence of Glucocorticoid receptor (Homo sapiens) (P04150 whole entry, looked up, the tested form may be a part): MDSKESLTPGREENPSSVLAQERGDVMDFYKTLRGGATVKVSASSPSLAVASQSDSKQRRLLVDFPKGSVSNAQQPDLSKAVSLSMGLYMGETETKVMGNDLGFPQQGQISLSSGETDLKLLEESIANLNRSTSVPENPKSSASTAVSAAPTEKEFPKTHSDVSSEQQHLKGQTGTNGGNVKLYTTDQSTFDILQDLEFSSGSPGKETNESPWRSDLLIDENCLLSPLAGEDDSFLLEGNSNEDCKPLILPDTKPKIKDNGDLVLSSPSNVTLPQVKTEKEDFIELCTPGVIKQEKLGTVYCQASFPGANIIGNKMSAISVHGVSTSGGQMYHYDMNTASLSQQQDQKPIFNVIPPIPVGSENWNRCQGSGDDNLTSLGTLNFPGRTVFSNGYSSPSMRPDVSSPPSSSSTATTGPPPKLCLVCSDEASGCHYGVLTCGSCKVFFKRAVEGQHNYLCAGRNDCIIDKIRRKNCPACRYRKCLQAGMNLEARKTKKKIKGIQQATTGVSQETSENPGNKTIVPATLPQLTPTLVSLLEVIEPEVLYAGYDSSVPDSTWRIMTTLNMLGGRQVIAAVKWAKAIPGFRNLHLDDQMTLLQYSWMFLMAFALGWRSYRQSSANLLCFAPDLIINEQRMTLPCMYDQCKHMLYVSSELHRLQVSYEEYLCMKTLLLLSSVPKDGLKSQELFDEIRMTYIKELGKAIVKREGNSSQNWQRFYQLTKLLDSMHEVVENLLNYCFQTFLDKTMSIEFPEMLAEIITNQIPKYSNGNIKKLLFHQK

[14] = biological target: Glucocorticoid receptor (Homo sapiens) (UniProt P04150); experiment: GR-EFC Redistribution (AID 451; calls by dose curve; also: potency is read from the fitted curve at half-maximal effect); conditions: CHO-K1 GR-EFC translocation, beta-gal luminescence, 2 h
How it was run: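 CHO-K1 cells stably expressing nuclear-localized β-gal enzyme acceptor and GR fused C-terminally to the enzyme donor fragment; ligand-driven nuclear translocation restores β-gal by complementation. Compounds titrated up to 46 uM final, 2 h at 37 °C; luminescence read.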

[15] = biological target: Mitogen-activated protein kinase 10 (Mus musculus) (UniProt Q61831); experiment: JNK3 AlphaScreen Assay (AID 530; active = well fitted curve in either direction with a large enough effect, not every such curve was filed as active;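 also: kinase came from lysate of stimulated human HepG2 cells; signal reports phosphorylation of biotinylated GST-cJun 1-79 at Ser73 with 10 µM ATP; % is scaled to controls: 0 for no effect and ±100 for the full control effect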)
How it was run: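 Biotinylated GST-cJun(1-79) served as substrate for JNK3 in HepG2 lysates stimulated with IL-1beta and TNF-alpha. ATP was 10 uM final, pH 7.6. Ser73 phosphorylation was quantified by AlphaScreen (680 nm excitation).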

[16] = biological target: 3',5'-cyclic-AMP phosphodiesterase 4B (Homo sapiens) (UniProt Q07343); experiment: qHTS Assay for Inhibitors of PDE-IV (AID 607; active = well fitted activation curve with a large enough effect in the main read-out, with a control signal flat, not every such curve was filed as active; also: % of control where 0% means no effect)
Sequence of 3',5'-cyclic-AMP phosphodiesterase 4B (Homo sapiens) (Q07343 whole entry, looked up): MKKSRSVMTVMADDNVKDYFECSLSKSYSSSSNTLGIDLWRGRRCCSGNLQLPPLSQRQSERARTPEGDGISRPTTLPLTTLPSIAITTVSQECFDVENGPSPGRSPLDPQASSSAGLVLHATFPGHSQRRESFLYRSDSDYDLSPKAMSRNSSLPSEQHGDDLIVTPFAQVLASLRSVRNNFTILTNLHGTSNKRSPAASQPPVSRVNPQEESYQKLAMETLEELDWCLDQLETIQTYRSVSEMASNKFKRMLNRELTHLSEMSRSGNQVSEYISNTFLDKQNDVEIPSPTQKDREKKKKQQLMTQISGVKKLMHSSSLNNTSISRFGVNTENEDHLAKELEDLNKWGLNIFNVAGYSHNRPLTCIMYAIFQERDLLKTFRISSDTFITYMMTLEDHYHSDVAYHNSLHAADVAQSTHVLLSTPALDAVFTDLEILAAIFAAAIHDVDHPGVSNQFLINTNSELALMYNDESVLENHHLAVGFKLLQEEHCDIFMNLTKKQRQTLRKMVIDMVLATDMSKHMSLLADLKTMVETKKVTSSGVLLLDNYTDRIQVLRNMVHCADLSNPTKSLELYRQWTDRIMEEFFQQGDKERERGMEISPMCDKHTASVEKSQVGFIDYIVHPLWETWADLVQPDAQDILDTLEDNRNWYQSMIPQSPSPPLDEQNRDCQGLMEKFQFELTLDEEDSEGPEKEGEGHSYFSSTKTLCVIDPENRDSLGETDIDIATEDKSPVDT
How it was run: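 ACTOne HEK293 cells carry a modified cAMP-gated CNG channel and express endogenous PDE4; plated 1000 cells/well, compounds up to 22.9 uM final. Membrane-potential dye fluorescence (ex 535/em 590) was read; parental cells received 10 uM forskolin + 100 uM RO 20-1724.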

[17] = biological target: Guanine nucleotide-binding protein G(i) subunit alpha-1 (Homo sapiens) (UniProt P63096); experiment: qHTS Assay for Inhibitors of RGS12 GoLoco Motif Activity (Green Fluorophore) (AID 879);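 also: 0% = labeled peptide with Gαi1 and full inhibition = labeled peptide alone without protein; negative values mean loss of peptide binding seen as reduced polarization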
How it was run: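 A drop in FITC polarization marked displacement of the FITC-tagged RGS12 GoLoco peptide (10 nM) from Gαi1 (50 nM). Compounds were incubated 10 min at room temperature in Tris pH 7.5 buffer containing 150 mM NaCl, 0.1 mM GDP and 0.05% NP40; unlabeled peptide titration served as control.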

[18] = biological target: Cytochrome P450 3A4 (Homo sapiens) (UniProt P08684); experiment: qHTS Assay for Activators of Cytochrome P450 3A4 (AID 885); also: nearly all actives have a fitted effect of over 65% in size
Sequence of Cytochrome P450 3A4 (Homo sapiens) (P08684 whole entry, looked up): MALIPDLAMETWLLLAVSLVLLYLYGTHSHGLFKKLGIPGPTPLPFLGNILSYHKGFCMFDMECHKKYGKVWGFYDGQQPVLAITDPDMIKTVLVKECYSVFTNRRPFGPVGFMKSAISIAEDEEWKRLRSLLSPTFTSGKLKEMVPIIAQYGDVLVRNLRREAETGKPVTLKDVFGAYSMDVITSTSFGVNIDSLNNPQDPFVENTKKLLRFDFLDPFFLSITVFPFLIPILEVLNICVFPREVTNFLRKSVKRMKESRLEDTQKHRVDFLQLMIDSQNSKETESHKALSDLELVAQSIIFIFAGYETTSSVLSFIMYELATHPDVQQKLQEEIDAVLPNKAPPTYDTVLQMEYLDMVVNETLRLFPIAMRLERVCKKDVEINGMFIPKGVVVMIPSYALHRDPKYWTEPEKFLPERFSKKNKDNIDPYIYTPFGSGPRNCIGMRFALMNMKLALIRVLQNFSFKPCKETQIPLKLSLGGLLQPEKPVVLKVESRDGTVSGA
How it was run: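 CYP3A4 activity: Luciferin-PPXE O-dealkylation, 25uM substrate, 200mM KPO4, RT throughout. Read-out is luciferase luminescence; higher values reflect activation.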

[19] = biological target: Cytochrome P450 2D6 (Homo sapiens) (UniProt P10635); experiment: qHTS Assay for Inhibitors and Substrates of Cytochrome P450 2D6 (AID 891); also: potency is read from the fitted curve at half-maximal effect; nearly all actives have a fitted effect of over 60% in size
Sequence of Cytochrome P450 2D6 (Homo sapiens) (P10635 whole entry, looked up): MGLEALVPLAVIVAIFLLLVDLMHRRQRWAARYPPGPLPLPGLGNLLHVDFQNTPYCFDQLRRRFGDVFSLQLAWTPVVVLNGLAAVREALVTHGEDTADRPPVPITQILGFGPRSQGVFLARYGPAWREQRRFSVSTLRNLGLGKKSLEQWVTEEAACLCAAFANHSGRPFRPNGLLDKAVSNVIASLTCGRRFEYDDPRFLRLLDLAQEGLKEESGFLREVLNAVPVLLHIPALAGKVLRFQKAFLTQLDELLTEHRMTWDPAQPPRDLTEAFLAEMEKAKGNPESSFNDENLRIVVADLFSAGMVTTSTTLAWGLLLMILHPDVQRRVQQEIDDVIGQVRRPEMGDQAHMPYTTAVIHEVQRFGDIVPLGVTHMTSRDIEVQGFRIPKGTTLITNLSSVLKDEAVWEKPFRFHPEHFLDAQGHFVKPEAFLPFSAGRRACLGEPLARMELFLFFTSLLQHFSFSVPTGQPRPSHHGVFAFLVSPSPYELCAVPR
How it was run: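 Luminescent read-out of luciferin formed by 5 nM human CYP2D6 demethylating 30 uM Luciferin-ME EGE (Km level) over 60 min at room temperature after NADPH regeneration addition. Data normalized to full inhibition by 1.43 uM quinidine.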

[20] = biological target: Cytochrome P450 2C19 (Homo sapiens) (UniProt P33261); experiment: qHTS Assay for Inhibitors and Substrates of Cytochrome P450 2C19 (AID 899); also: potency is read from the fitted curve at half-maximal effect; nearly all actives have a fitted effect of over 60% in size
How it was run: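 Human CYP2C19 (5nM) with Luciferin-H EGE at 10uM (its KM) in 50mM KPO4 was preincubated with compound for 10 min at 37C. NADPH regeneration started a 60 min 37C reaction. Luciferin was read by luminescence, normalized to 57uM ketoconazole.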

[21] = qHTS Assay for Identification of Small Molecule Antagonists for Thrombopoietin (TPO) Signaling Pathway (AID 918); conditions: TPO-dependent cell signaling reporter, antagonist mode; also: potency is read from the fitted curve at half-maximal effect; nearly all actives have a fitted effect of over 60% in size
How it was run: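 Antagonist mode at EC50 TPO (26 pM) in IL-3-free medium; murine Ba/F3 cells with human TPO receptor and GPIIb-promoter luciferase, 24 hrs at 37 C before luminescent detection.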

[22] = biological target: Muscarinic acetylcholine receptor M1 (Rattus norvegicus) (UniProt P08482); experiment: qHTS Assay for Antagonists of Acetylcholine Muscarinic M1 Receptor: Kinetic Measurement of Intracellular Calcium Response (AID 943); also: potency is read from the fitted curve at half-maximal effect; nearly all actives have a fitted effect of over 75% in size
Sequence of Muscarinic acetylcholine receptor M1 (Rattus norvegicus) (P08482 whole entry, looked up): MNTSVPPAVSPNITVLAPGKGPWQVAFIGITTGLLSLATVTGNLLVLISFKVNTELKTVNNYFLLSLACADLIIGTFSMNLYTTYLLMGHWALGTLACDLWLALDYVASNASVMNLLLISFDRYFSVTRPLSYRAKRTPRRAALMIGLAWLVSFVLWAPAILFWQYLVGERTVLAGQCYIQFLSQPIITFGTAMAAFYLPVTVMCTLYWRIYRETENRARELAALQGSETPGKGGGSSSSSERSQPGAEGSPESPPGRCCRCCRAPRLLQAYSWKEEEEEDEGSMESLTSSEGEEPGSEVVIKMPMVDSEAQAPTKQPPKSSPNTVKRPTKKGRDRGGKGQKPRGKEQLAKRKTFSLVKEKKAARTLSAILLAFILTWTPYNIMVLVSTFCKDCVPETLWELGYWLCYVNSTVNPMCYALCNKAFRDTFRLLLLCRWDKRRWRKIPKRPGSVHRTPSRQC
How it was run: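 Quantitative HTS in CHO-M1 (rat receptor) cells: 10 min compound exposure ahead of 100 nM carbachol, Fluo-4 fluorescence followed 4 min, value expressed as peak-to-basal ratio.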

[23] = biological target: Muscarinic acetylcholine receptor M1 (Rattus norvegicus) (UniProt P08482); experiment: qHTS Assay for Antagonists of Acetylcholine Muscarinic M1 Receptor: Measurement of IP-One Response (AID 944); also: potency is read from the fitted curve at half-maximal effect; nearly all actives have a fitted effect of over 75% in size
How it was run: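 Antagonism was measured as loss of carbachol-driven (EC80) IP1 accumulation in CHO cells carrying rat M1, using a homogeneous IP-One TR-FRET kit read at 620 and 665 nm.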

[24] = biological target: Pyruvate kinase (Leishmania mexicana) (UniProt Q27686); experiment: qHTS Validation Assay for Inhibitors of Leishmania Mexicana Pyruvate Kinase (AID 945);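 also: 0% = DMSO only neutral control wells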
Sequence of Pyruvate kinase (Leishmania mexicana) (Q27686 2-499 E452W): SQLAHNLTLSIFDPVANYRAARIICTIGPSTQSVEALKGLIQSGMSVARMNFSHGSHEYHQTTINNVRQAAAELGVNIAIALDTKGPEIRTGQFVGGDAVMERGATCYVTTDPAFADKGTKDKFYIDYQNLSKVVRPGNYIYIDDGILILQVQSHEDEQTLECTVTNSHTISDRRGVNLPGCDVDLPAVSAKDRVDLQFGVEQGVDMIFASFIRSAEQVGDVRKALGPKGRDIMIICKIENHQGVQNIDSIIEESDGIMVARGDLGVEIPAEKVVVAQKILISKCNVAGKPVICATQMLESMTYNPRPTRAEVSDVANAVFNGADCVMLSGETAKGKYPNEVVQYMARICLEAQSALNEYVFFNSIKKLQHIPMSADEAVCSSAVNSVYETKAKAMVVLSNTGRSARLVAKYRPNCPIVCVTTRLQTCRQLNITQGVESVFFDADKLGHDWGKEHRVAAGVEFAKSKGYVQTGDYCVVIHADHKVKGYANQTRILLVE
How it was run: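 Substrate mix (0.5 mM PEP, 0.1 mM ADP, 7 mM MgCl2, 50 mM KCl, pH 7.2 imidazole) received compound by pin tool, then 0.2 nM LmPYK E451W. After 1 h at room temperature, PKLight was added and luminescence measured.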

[25] = biological target: Pyruvate kinase PKM (Homo sapiens) (UniProt P14618); experiment: qHTS Assay for Activators of Human Muscle Pyruvate Kinase (AID 954; active = well fitted curve in the direction sought with a large enough effect, not every such curve was filed as active;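 also: 0% = uninhibited enzyme and -100% = no enzyme or full thiadiazolimine inhibition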)
Sequence of Pyruvate kinase PKM (Homo sapiens) (P14618 whole entry, looked up): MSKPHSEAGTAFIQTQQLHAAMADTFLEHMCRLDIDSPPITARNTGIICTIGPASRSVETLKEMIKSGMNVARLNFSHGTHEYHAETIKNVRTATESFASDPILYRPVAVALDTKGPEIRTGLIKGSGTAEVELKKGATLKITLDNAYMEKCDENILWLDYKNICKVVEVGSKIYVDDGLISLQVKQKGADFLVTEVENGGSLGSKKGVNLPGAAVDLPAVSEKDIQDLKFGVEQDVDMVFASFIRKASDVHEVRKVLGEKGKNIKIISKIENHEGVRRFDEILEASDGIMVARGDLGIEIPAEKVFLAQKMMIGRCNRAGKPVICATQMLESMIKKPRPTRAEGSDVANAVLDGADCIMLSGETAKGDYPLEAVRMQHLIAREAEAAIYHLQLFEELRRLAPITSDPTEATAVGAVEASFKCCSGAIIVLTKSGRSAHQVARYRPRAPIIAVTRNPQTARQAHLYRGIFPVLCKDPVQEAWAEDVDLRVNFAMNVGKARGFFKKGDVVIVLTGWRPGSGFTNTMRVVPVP
How it was run: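 A coupled luminescent readout tracked ATP made from ADP by purified PKM2. Final conditions included 0.1 nM enzyme, PEP and ADP at 0.5 and 0.1 mM, pH 7.2 imidazole buffer with BSA, and a one-hour room-temperature reaction.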

[26] = biological target: Alpha-galactosidase A (Homo sapiens) (UniProt P06280); experiment: Counterscreen for Glucocerebrosidase Inhibitors: qHTS Assay for Human alpha-Galactosidase at pH 4.5 (AID 992); also: 0% is about no effect
Sequence of Alpha-galactosidase A (Homo sapiens) (P06280 whole entry, looked up): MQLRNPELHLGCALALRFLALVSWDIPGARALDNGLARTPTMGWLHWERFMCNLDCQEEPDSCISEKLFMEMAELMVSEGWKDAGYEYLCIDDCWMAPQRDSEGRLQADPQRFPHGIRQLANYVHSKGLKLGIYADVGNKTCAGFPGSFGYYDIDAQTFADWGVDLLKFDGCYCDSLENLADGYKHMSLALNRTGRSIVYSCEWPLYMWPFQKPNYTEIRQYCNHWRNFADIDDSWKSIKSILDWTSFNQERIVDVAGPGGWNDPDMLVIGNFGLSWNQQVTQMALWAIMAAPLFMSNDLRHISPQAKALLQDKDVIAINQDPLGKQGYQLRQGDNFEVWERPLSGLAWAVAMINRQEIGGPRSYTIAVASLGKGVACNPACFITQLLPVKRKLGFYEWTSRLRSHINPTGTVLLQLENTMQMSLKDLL
How it was run: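 Citrate buffer pH 4.5, Tween-20 0.005%. Enzyme 2 nM, substrate 80 uM, 20 min RT. Stop pH 10. Fluorescence Ex 365/Em 440. AC50 by Hill fit.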

[27] = biological target: alpha-glucosidase (Oryza sativa, rice) (UniProt Q653V4); experiment: Counterscreen for Glucocerebrosidase Inhibitors: qHTS Assay for Rice alpha-Glucosidase at pH 5.0 (AID 997);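 also: 0% = full activity with enzyme and -100% = basal without enzyme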
How it was run: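 Endpoint fluorogenic assay at pH 5.0: compounds (0.7 nM to 77 uM) titrated against 4 nM rice enzyme and 400 uM 4-MU-alpha-glucoside for 20 min at room temperature; NaOH/glycine stop, read ex 365/em 440 nm, Hill-fitted AC50.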

[28] = qHTS Assay for Lipid Storage Modulators (AID 1519; calls by dose curve; as to activity change, negative = inhibition: % is scaled to controls: 0 for no effect and ±100 for the full control effect); conditions: Drosophila S3 cells, BODIPY lipid droplet/cell ratio, laser cytometry, cells loaded with oleic acid
How it was run: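 Cells seeded at 5,000 per well were treated with compounds over a concentration series and loaded with oleic acid (400 uM, as added). Lipid droplet fluorescence (488 nm excitation, 500-530 nm channel) was read by laser-scanning cytometry and normalized to 20 uM Triacsin C.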

[29] = biological target: Ubiquitin carboxyl-terminal hydrolase 1 (Homo sapiens) (UniProt O94782); experiment: Inhibitors of USP1/UAF1: Pilot qHTS (AID 504865);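 also: rhodamine fluorescence freed from ubiquitin-rhodamine substrate followed over time; top concentration of the series differs between compounds; % is scaled to controls: 0 for no effect and ±100 for the full control effect; nearly all actives have a fitted effect of over 35% in size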
How it was run: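 Enzyme-free wells gave the negative control, while test wells held 1nM USP1/UAF1 preincubated with compound for 15 min at room temperature. Ub-Rho at 150nM final started the reaction, and fluorescence at 480/540 nm was recorded kinetically.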

[30] = biological target: DNA dC->dU-editing enzyme APOBEC-3G (Homo sapiens) (UniProt Q9HC16); experiment: qHTS for inhibitors of Vif-A3G interactions: Validation (AID 588379); also: 0% is about no effect
How it was run: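 Yellow fluorescence (Ex 488, Em 500-530) of Vif-coexpressing HeLa A3G-eYFP cells, scanned by Acumen cytometer, reports blocked A3G degradation. Cells plated at 700/well overnight at 37 deg C before compound addition, then a further overnight compound incubation at 37 deg C.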

CNc1cc2c(Nc3cccc(Br)c3)ncnc2cn1
-23.8%: activity [8]
inactive: Potency [1] | Potency [10]
active: Potency [2] 35.5 µM | Potency [3] 2 µM | Potency [4] 14.6 µM | Potency [5] 20.6 µM | Potency [7] 30.4 µM
-38.7%: activity [6]
-74.4%: activity [9]

CSc1ccc2c(c1)[C@H](N1CCN(C)CC1)Cc1ccccc1S2
inactive: activity change, negative = inhibition ([11]; at 17.2 µM (top of the series)) 22.7% | activity change, negative = inhibition ([11]; at 38 µM (top of the series)) 16% | activity, negative = inhibition ([12]; at 17.2 µM (top of the series)) -9.5% | activity, negative = inhibition ([12]; at 38 µM (top of the series)) -17.1% | Potency [13] > 46 µM and > 20.6 µM | Potency [14] > 46 µM and > 20.6 µM | Potency [15] | Potency [16] | outcome [17] | Potency [18] | Potency [24] | outcome [25] | outcome [26] | outcome [27] | activity change, negative = inhibition ([28]; at 25.7 µM (top of the series)) -1.54% | Potency [29] | Potency [30] | Potency [1] | Potency [2]
active: Potency [19] 3.98 µM and 1.58 µM and 316 nM | Potency [20] 7.94 µM | Potency [21] 10 µM | Potency [22] 2.24 µM | Potency [23] 5.62 µM | Potency [3] 7.94 µM
-9.42%: max response ([28]; measured here: cell count channel max response)
-12.6%: max response ([28]; measured here: lipid channel max response)
